# Laboratory results reported in PMC7862700, “An all-to-all approach to the identification of sequence-specific readers for epigenetic DNA modifications on cytosine”.
# Experiments:
# Assay in all cases: DAPPL (digital affinity profiling via proximity ligation, sequencing); 10 mM Tris-HCl pH 7.5, 50 mM NaCl, 1 mM DTT, 4% glycerol, room temperature, 30 min; GST-TFs on glutathione beads, 16-mer random dsDNA library, 0.1% formaldehyde crosslink after washing; high values mean tight binding
# Conditions in all cases: protein: recombinant; tags: N-terminal GST; dsDNA, one strand shown
# FLI1 = target: T1, FLI1 (Homo sapiens, UniProt Q01543 1-452)
# T1 sequence: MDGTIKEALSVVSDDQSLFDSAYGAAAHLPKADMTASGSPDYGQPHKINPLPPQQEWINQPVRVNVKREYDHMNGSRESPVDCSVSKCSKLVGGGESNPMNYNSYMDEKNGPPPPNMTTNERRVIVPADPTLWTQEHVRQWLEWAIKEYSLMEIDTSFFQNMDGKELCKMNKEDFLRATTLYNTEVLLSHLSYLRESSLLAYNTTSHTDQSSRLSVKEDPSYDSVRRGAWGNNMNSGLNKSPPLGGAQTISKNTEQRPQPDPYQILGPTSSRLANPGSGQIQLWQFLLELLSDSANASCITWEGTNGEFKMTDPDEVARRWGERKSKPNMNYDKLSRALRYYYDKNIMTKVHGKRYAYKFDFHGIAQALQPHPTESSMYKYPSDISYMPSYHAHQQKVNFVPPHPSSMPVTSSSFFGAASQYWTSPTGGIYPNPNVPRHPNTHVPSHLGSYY
# Outline: (§1)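 After expression in yeast as GST fusions, human transcription factors were bound to glutathione beads, DNA-barcoded and mixed with a tag-only sample. The pools were incubated with 200 nmole of a 16-mer random double-stranded DNA library in Tris/NaCl/DTT/glycerol buffer (30 min, room temperature), washed and crosslinked with 0.1% formaldehyde. Proximity ligation with BsaI/T4 ligase ran for 1 h at 37 °C, before PCR amplification and sequencing on an Illumina NextSeq500. Binding signal is a hexamer's read frequency for a factor divided by its frequency for the tag-only sample.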
# ELK1 = target: T2, ELK1 (Homo sapiens, UniProt P19419 1-428)
# T2 sequence: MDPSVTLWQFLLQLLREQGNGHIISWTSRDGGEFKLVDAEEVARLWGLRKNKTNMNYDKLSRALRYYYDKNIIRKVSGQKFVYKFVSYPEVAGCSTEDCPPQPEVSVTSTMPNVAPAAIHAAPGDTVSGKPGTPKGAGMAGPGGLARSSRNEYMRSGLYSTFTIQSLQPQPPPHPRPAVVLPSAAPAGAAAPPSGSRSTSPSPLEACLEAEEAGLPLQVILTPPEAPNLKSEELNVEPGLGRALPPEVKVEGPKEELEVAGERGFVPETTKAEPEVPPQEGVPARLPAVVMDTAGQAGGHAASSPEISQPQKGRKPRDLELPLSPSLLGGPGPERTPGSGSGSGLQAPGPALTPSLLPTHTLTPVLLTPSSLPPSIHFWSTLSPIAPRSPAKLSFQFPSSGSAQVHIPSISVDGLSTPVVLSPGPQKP
# Outline: as §1
# GABPA = target: T3, GABPA (Homo sapiens, UniProt Q06546 1-454)
# T3 sequence: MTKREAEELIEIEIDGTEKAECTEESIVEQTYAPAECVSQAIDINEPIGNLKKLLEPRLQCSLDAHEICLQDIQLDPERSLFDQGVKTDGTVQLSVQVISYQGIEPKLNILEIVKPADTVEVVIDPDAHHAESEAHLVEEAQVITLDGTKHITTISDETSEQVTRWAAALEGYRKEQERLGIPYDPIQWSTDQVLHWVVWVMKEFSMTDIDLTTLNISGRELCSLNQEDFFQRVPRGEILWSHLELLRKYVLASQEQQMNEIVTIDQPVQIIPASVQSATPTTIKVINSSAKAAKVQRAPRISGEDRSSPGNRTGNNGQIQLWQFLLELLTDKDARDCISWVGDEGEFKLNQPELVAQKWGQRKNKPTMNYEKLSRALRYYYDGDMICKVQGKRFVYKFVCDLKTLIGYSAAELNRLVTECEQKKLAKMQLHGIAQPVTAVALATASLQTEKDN
# Outline: as §1
# ERG = target: T4, ERG (Homo sapiens, UniProt P11308 1-479)
# T4 sequence: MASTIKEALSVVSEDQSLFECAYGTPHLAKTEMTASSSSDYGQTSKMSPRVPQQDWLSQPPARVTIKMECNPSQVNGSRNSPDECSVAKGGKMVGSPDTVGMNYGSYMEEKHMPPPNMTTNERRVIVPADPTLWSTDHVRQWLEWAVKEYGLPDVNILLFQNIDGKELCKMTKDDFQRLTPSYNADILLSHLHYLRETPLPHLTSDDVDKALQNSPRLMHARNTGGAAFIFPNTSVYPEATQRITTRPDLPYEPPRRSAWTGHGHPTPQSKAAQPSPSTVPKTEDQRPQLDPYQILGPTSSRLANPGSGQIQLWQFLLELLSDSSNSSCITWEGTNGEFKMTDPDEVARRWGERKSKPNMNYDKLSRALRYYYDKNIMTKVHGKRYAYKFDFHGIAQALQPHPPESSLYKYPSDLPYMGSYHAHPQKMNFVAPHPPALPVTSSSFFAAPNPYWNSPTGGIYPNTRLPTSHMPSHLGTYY
# Outline: as §1
# ELF1 = ELF1 (Homo sapiens, UniProt P32519 1-619)
# Chain of ELF1 (P32519 whole entry): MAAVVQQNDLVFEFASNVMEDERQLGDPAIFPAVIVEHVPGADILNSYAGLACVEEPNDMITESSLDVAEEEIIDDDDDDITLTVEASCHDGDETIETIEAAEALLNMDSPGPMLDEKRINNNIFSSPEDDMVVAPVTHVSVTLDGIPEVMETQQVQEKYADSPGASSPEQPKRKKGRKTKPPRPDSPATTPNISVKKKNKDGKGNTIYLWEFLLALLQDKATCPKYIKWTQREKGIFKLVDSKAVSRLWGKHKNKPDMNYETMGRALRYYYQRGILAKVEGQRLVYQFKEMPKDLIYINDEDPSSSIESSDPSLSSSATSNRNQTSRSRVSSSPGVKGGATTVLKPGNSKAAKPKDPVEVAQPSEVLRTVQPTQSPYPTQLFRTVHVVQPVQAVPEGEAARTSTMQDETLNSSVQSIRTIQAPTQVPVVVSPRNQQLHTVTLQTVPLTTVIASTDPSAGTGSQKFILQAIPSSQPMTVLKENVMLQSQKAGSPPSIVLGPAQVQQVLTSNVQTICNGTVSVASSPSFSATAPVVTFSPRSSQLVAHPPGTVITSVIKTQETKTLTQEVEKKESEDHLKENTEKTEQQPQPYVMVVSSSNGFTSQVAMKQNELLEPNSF
# Outline: as §1
# EHF = target: T5, EHF (Homo sapiens, UniProt Q9NZC4 1-300)
# T5 sequence: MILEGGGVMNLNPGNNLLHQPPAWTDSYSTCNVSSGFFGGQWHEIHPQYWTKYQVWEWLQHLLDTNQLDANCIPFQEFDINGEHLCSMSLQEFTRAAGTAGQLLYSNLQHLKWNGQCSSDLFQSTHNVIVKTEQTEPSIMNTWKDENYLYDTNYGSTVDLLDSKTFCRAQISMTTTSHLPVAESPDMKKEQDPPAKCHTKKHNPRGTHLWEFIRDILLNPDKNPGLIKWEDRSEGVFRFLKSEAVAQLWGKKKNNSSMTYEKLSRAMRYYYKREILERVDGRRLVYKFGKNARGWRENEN
# Outline: as §1
# SPI1 = SPI1 (Homo sapiens, UniProt P17947 1-270)
# Outline: as §1
# SPIB = SPIB (Homo sapiens, UniProt Q01892 1-262)
# Chain of SPIB (Q01892 whole entry): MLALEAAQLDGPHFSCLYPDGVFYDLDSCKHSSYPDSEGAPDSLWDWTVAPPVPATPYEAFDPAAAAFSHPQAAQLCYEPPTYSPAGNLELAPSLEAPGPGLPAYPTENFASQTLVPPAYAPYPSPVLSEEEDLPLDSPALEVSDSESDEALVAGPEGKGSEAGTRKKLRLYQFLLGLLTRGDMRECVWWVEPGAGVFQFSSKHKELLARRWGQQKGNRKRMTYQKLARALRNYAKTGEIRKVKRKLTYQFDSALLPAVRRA
# Outline: as §1
# FEV = target: T6, FEV (Homo sapiens, UniProt Q99581 1-238)
# T6 sequence: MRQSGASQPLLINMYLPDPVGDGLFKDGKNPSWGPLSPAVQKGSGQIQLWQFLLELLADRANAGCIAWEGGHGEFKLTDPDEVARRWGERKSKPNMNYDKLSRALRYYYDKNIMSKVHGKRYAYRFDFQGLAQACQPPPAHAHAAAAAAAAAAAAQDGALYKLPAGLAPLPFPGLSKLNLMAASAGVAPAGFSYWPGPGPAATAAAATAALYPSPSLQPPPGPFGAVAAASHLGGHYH
# Outline: as §1
# ETV5 = ETV5 (Homo sapiens, UniProt P41161 1-510)
# Chain of ETV5 (P41161 whole entry): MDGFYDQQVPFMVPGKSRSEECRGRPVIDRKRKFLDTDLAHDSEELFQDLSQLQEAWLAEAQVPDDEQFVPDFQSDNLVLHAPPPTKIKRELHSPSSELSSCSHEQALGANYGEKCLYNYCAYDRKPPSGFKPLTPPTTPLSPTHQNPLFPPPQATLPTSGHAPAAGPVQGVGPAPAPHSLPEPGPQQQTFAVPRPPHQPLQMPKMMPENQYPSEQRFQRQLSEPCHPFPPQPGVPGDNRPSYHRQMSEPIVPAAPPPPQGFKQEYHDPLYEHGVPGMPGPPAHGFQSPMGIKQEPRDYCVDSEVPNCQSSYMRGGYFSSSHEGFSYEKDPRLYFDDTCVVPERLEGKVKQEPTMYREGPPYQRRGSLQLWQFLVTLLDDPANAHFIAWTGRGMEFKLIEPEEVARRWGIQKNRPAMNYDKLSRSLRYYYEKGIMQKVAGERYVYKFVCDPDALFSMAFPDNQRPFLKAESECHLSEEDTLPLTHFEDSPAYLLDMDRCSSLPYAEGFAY
# Outline: as §1
# SPIC = target: T7, SPIC (Homo sapiens, UniProt Q8N5J4 1-248)
# T7 sequence: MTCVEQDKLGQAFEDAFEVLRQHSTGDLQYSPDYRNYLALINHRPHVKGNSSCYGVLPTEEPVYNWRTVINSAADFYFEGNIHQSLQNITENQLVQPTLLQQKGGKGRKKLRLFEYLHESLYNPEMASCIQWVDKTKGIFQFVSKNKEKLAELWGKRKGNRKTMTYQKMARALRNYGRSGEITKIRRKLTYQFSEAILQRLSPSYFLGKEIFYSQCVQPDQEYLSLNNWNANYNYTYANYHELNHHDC
# Outline: as §1
# ELF4 = ELF4 (Homo sapiens, UniProt Q99607 1-663)
# Chain of ELF4 (Q99607 whole entry): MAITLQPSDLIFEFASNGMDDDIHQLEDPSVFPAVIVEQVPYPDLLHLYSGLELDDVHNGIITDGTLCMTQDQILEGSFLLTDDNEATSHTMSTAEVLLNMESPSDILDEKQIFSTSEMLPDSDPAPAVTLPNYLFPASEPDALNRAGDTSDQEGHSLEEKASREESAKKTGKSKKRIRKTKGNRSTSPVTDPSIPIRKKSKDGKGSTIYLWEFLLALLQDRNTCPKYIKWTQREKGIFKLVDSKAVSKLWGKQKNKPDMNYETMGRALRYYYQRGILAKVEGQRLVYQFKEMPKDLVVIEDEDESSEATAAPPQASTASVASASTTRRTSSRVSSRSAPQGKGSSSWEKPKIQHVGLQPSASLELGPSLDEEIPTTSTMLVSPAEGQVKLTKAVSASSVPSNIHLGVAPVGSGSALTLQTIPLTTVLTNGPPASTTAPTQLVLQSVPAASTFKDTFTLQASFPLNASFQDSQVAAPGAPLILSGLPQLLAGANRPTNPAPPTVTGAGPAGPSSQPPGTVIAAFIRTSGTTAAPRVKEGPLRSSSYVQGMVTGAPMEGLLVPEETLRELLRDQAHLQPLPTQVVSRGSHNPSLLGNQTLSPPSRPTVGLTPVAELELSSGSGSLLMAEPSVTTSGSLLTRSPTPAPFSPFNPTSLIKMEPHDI
# Outline: as §1
# ELK4 = target: T8, ELK4 (Homo sapiens, UniProt P28324-2 1-405)
# T8 sequence: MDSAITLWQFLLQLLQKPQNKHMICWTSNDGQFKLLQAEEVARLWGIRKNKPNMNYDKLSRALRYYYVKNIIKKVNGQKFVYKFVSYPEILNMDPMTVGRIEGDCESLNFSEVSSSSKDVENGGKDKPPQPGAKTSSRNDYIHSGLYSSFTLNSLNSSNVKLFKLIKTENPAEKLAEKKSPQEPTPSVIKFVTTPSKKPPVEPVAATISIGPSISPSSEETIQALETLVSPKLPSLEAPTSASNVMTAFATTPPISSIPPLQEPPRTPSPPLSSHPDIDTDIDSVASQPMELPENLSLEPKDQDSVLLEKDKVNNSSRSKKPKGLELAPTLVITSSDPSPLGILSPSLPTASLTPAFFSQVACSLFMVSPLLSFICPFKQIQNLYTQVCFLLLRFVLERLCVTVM
# Outline: as §1
# ETV2 = target: T9, ETV2 (Homo sapiens, UniProt O00321 1-342)
# T9 sequence: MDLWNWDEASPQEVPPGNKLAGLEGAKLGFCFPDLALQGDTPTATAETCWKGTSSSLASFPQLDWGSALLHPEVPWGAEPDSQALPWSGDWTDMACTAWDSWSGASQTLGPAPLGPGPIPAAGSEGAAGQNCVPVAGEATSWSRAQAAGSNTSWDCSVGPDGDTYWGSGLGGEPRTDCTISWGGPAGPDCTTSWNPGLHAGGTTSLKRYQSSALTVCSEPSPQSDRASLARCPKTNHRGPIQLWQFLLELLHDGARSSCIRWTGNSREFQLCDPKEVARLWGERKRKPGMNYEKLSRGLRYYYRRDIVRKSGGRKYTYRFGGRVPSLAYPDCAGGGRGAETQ
# Outline: as §1
# ELF3 = target: T10, ELF3 (Homo sapiens, UniProt P78545 1-371)
# T10 sequence: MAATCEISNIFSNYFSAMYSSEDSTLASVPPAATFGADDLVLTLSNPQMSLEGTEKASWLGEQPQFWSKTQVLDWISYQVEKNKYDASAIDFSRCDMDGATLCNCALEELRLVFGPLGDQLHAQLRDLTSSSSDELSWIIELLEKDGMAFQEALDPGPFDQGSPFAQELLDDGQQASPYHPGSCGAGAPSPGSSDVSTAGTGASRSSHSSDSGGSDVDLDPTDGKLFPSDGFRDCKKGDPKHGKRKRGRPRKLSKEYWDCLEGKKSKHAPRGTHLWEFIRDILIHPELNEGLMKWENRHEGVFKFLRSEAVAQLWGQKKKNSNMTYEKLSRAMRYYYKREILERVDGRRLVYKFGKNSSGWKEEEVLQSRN
# Outline: as §1
# CRX = CRX (Homo sapiens, UniProt O43186 1-299)
# Chain of CRX (O43186 whole entry): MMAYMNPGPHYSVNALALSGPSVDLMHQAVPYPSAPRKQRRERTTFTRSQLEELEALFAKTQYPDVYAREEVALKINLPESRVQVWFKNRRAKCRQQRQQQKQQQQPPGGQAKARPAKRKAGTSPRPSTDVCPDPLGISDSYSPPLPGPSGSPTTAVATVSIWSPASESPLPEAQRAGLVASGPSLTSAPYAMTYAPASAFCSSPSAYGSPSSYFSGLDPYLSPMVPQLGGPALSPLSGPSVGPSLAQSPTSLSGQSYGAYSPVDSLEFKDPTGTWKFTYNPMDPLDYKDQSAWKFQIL
# Outline: as §1
# ETV1 = ETV1 (Homo sapiens, UniProt P50549 1-477)
# Chain of ETV1 (P50549 whole entry): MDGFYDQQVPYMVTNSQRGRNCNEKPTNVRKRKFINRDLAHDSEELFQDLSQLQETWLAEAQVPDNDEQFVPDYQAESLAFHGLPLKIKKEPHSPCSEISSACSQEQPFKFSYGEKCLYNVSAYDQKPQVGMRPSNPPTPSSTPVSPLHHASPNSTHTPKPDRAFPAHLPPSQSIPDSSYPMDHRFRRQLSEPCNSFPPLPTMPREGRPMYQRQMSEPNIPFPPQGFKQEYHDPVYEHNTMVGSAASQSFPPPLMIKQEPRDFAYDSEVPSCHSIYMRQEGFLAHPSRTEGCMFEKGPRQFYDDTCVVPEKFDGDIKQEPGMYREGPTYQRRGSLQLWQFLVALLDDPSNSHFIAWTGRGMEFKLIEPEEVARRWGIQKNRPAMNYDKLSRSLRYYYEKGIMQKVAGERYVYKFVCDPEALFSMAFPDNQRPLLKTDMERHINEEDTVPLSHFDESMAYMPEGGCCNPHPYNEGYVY
# Outline: as §1
# ELK3 = target: T11, ELK3 (Homo sapiens, UniProt P41970 1-407)
# T11 sequence: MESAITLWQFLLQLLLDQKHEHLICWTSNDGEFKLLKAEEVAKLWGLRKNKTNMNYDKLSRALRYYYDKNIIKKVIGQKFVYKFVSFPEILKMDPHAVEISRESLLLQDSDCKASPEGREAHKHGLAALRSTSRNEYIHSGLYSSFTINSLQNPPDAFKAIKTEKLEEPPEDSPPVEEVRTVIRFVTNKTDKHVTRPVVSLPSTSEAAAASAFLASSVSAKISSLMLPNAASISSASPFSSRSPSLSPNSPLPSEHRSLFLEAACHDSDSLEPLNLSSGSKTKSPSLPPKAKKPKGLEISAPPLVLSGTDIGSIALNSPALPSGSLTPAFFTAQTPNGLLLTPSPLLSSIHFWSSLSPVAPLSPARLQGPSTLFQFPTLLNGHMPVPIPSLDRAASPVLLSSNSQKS
# Outline: as §1
Sequence,binding signal (FLI1),binding signal (ELK1),binding signal (GABPA),binding signal (ERG),binding signal (ELF1),binding signal (EHF),binding signal (SPI1),binding signal (SPIB),binding signal (FEV),binding signal (ETV5),binding signal (SPIC),binding signal (ELF4),binding signal (ELK4),binding signal (ETV2),binding signal (ELF3),binding signal (CRX),binding signal (ETV1),binding signal (ELK3)
TGTTGA,"1.15 fold enrichment (6-mer frequency, TF over GST control)","1.08 fold enrichment (6-mer frequency, TF over GST control)","1.16 fold enrichment (6-mer frequency, TF over GST control)","1.08 fold enrichment (6-mer frequency, TF over GST control)","1.16 fold enrichment (6-mer frequency, TF over GST control)","1.07 fold enrichment (6-mer frequency, TF over GST control)","1.11 fold enrichment (6-mer frequency, TF over GST control)","1.09 fold enrichment (6-mer frequency, TF over GST control)","1.07 fold enrichment (6-mer frequency, TF over GST control)","1.07 fold enrichment (6-mer frequency, TF over GST control)","1.15 fold enrichment (6-mer frequency, TF over GST control)","1.1 fold enrichment (6-mer frequency, TF over GST control)","1.16 fold enrichment (6-mer frequency, TF over GST control)","1.12 fold enrichment (6-mer frequency, TF over GST control)","1.09 fold enrichment (6-mer frequency, TF over GST control)","1.02 fold enrichment (6-mer frequency, TF over GST control)","1.07 fold enrichment (6-mer frequency, TF over GST control)",
GTCACA,"1.11 fold enrichment (6-mer frequency, TF over GST control)","1.1 fold enrichment (6-mer frequency, TF over GST control)","1.12 fold enrichment (6-mer frequency, TF over GST control)","1.13 fold enrichment (6-mer frequency, TF over GST control)","1.17 fold enrichment (6-mer frequency, TF over GST control)","1.07 fold enrichment (6-mer frequency, TF over GST control)","1.13 fold enrichment (6-mer frequency, TF over GST control)","1.07 fold enrichment (6-mer frequency, TF over GST control)","1.11 fold enrichment (6-mer frequency, TF over GST control)","1.1 fold enrichment (6-mer frequency, TF over GST control)","1.04 fold enrichment (6-mer frequency, TF over GST control)","1.08 fold enrichment (6-mer frequency, TF over GST control)","1.07 fold enrichment (6-mer frequency, TF over GST control)","1.01 fold enrichment (6-mer frequency, TF over GST control)","1.08 fold enrichment (6-mer frequency, TF over GST control)",,"1.06 fold enrichment (6-mer frequency, TF over GST control)","1.04 fold enrichment (6-mer frequency, TF over GST control)"
